Measured values taken from PubChem BioAssay (EPA / NIEHS).
Inconclusive results are not listed. Active and inactive are the calls of the source. How the source made its calls: active means hit-call score of the fitted dose curve at least 0.9, where 1 is the maximum; inconclusive means response in the unintended direction; inactive means score below 0.9.

target: human Dopamine Receptor D2 (DRD2), DRD2 (gene 1813) (UniProt P14416); experiment: NVS_GPCR_hDRD2s: NovaScreen (NVS) G Protein-Coupled Receptor Assay for human Dopamine Receptor D2 (DRD2) (AID 2283266)
Experimental: NVS_GPCR_hDRD2s is a biochemical, single-readout assay that uses extracted gene-proteins from CHO in a cell-free assay. Measurements were taken 1.5 hours after chemical dosing in a 96-well plate.NVS_GPCR_hDRD2s is one of one assay component(s) measured or calculated from the NVS_GPCR_hDRD2s assay. It is designed to make measurements of radioligand binding, a form of binding reporter, as detected with scintillation counting signals by Filter-based radiodetection technology.Data from the assay component NVS_GPCR_hDRD2s was analyzed into 1 assay endpoint. This assay endpoint, NVS_GPCR_hDRD2s, was analyzed in the positive analysis fitting direction relative to DMSO as the negative control and baseline of activity. Using a type of binding reporter, loss-of-signal activity can be used to understand changes in the binding as they relate to the gene DRD2. Furthermore, this assay endpoint can be referred to as a primary readout, because the performed assay has only produced 1 assay endpoint. To generalize the intended target to other relatable targets, this assay endpoint is annotated to the gpcr intended target family, where the subfamily is rhodopsin-like receptor.
Binding assays used specific radioligands (tritiated, iodinated) with non-radioactive competitive displacement ligands in agonist or antagonist protocols (as indicated) and various reference compounds and inhibitors to titrate specific binding to receptors and transporters. Most enzyme assays (CYPs, kinases, phosphatases, proteases, HDACs) used recombinant protein and specific substrates (fluorescence mostly, some colorimetric and radioactive) and inhibitors, followed by a biochemical separation of substrate and product. All assays for the biochemical HTS were initially run in duplicate at a single concentration (10 uM for CYP450 assays and 25 uM for all others). […] Each assay was run with positive and negative controls, and concurrent controls on every plate. The follow-up (secondary) screen tested active chemical-pairs in concentration series, as well as a few additional assays not tested in the primary screen, some selected negative inactives, and several cases re-run in the concentration series for confirmatory purposes.

Sequence of human Dopamine Receptor D2 (DRD2), DRD2 (gene 1813) (P14416 whole entry, looked up): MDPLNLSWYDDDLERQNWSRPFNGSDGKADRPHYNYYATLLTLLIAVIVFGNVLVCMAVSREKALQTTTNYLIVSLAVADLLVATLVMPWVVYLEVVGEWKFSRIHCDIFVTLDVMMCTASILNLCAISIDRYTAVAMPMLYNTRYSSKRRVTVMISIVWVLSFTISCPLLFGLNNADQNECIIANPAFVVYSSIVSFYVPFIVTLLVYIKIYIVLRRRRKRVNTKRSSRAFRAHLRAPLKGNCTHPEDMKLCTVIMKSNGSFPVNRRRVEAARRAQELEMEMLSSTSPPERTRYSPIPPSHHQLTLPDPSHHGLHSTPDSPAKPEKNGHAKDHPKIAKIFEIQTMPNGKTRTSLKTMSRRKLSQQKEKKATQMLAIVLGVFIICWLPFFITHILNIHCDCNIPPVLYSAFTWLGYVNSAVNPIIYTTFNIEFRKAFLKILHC

Row | Compound | outcome | AC50
1 | CN(C)C(=O)NC1(c2ccccc2)CCN(CC[C@@]2(c3ccc(F)c(F)c3)CN(C(=O)c3ccccc3)CCO2)CC1 | inactive | –
2 | Cc1cc(SC2=C(O)C[C@@](CCc3ccc(N)cc3)(C(C)C)OC2=O)c(C(C)(C)C)cc1CO | inactive | –
3 | CN(C)C(=O)NC1(c2ccccc2)CCN(CCC[C@]2(c3ccc(Cl)c(Cl)c3)CCCN(C(=O)c3ccccc3)C2)CC1 | – | 4 µM (active)
4 | O=C(O)c1[nH]n(-c2ccc(S(=O)(=O)O)cc2)c(=O)c1N=Nc1ccc(S(=O)(=O)O)cc1 | inactive | –
5 | CCCCCCCCCCCCCCOS(=O)(=O)O | – | 15.1 µM (active)
6 | CSc1ccc(Oc2ccc(S(N)(=O)=O)cc2CN(C)C)cc1C | – | 15 µM (active)
7 | COc1ccc(OC(F)(F)F)cc1CN[C@H]1CCCN[C@H]1c1ccccc1 | inactive | –
8 | CCN(CC)CCOc1ccc(C(=C(Cl)c2ccccc2)c2ccccc2)cc1 | – | 1.79 µM (active)
9 | O=C(N[C@@H](c1ccccc1)[C@@H]1CCCCN1)c1cccc(C(F)(F)F)c1Cl | inactive | –
10 | Cc1c(C)c2c(c(C)c1O)CCC(C)(COc1ccc(CC3SC(=O)NC3=O)cc1)O2 (stereo not given) | inactive | –
